Compounds without any hit were thinned out: in the full panel of roughly 79,000, 15% have a hit. Values without a mark were called inactive. Active and inactive are the calls of the source. Rule as the data show it: active = growth inhibition above about 70%; inactive = the rest.
Columns and labels:
[1] = NCI Yeast Anticancer Drug Screen. Data for the rad50 strain (AID 155);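 also: 0% = growth of vehicle-only cultures of the same strain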; conditions: S. cerevisiae rad50 strain growth inhibition, hits give high values
Summary of the method: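 Cells are treated with compound, grown, and their growth is then scored against vehicle-only cultures of the same repair-deficient yeast strain.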

[2] = NCI Yeast Anticancer Drug Screen. Data for the mec2-1 strain (AID 157); conditions: S. cerevisiae mec2-1 strain, hits give high values
Summary of the method: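 Test agents were screened against the mec2-1 yeast strain, with defined DNA repair or cell cycle alteration. Growth was scored as inhibition against vehicle-only controls.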

[3] = NCI Yeast Anticancer Drug Screen. Data for the sgs1 mgt1 strain (AID 161);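 also: 0% = growth of cultures given vehicle only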; conditions: S. cerevisiae sgs1 mgt1 strain, hits give high values
Summary of the method: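 Inhibition of yeast growth, normalised to vehicle-treated controls, is reported for a strain bearing genetic alterations in DNA damage repair.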

[4] = NCI Yeast Anticancer Drug Screen. Data for the cln2 rad14 strain (AID 165);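 also: 0% = growth equal to vehicle treated cultures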; conditions: S. cerevisiae cln2 rad14 strain, hits give high values
Summary of the method: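 Growth of compound-exposed yeast (cln2 rad14 genotype) measured and expressed as inhibition relative to vehicle.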

[5] = NCI Yeast Anticancer Drug Screen. Data for the bub3 strain (AID 167); conditions: S. cerevisiae bub3 mutant strain, hits give high values
Summary of the method: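 Part of a panel of yeast mutants defective in DNA damage repair or cell cycle regulation. Each strain is grown with compound, and inhibition is calculated relative to solvent-treated cultures.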

[6] = NCI Yeast Anticancer Drug Screen. Data for the mlh1 rad18 strain (AID 175); conditions: S. cerevisiae mlh1 rad18 strain growth inhibition, hits give high values
Summary of the method: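 In this whole-cell yeast screen, a strain with altered DNA damage repair is challenged with compound, and its growth is measured against matched vehicle-treated controls.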

[7] = at 5.0 µM (retest, dose inferred, filed as 0.5)
[8] = at 50.0 µM (retest, dose inferred, filed as 5.0)

SMILES	growth inhibition [1, 7]	growth inhibition [1, 8]	growth inhibition ([1]; at 50.0 µM)	growth inhibition [2, 7]	growth inhibition [2, 8]	growth inhibition ([2]; at 50.0 µM)	growth inhibition [3, 7]	growth inhibition [3, 8]	growth inhibition ([3]; at 50.0 µM)	growth inhibition [4, 7]	growth inhibition [4, 8]	growth inhibition ([4]; at 50.0 µM)	growth inhibition [5, 7]	growth inhibition [5, 8]	growth inhibition ([5]; at 50.0 µM)	growth inhibition [6, 7]	growth inhibition [6, 8]	growth inhibition ([6]; at 50.0 µM)
CC(=C/c1ccccc1)/C=C1/NC(=S)N(/C=C2\C(=O)Oc3ccccc3C2=O)C1=O	-13%	28%	98.1% (active)	-8%	41%	98.7% (active)	-16%	28%	89.1% (active)	-28%	34%	98.5% (active)	-24%	11%	98.5% (active)	-7%	12%	98.5% (active)
O=[N+]([O-])c1ccc(O)c(-c2ccccc2)c1	3%	99% (active)	99.3% (active)	-31%	99% (active)	99.7% (active)	6%	99% (active)	98.8% (active)	6%	99% (active)	98.7% (active)	-2%	98% (active)	99.2% (active)	5%	99% (active)	99.2% (active)
COc1cccc2c1C(=O)c1c(O)c3c(c(O)c1C2=O)C[C@@](O)(C(=O)CO)C[C@@H]3OC1CC(N)CC(C)O1 (some centres not stated)	81% (active)	98% (active)	89.3% (active)	24%	98% (active)	90.4% (active)	61%	99% (active)	90.1% (active)	63%	98% (active)	85% (active)	76% (active)	99% (active)	88.9% (active)	69%	97% (active)	92% (active)
O=c1c2ccccc2c2ccccc2n1O	93% (active)	92% (active)	97.5% (active)	95% (active)	95% (active)	97% (active)	93% (active)	94% (active)	96.5% (active)	76% (active)	89% (active)	93.8% (active)	88% (active)	91% (active)	95% (active)	94% (active)	94% (active)	98.3% (active)
COc1cccc(C(c2cc3c(cc2O)OCO3)N2CCCC2)c1O (configuration not stated)	0%	52%	48.2%	1%	44%	46.5%	-5%	48%	61.1%	-6%	24%	7.85%	6%	47%	41.2%	-1%	62%	77% (active)
CCCC/C(=N/Nc1ccc([N+](=O)[O-])cc1)C(=O)O	14%	97% (active)	71.5% (active)	8%	95% (active)	24.3%	14%	97% (active)	75% (active)	-3%	60%	24.5%	18%	98% (active)	82% (active)	21%	98% (active)	57.4%
C/C(O)=c1\cc(C#N)c(=C(C#N)C#N)nc1C	-4%	-3%	8.05%	-2%	1%	-0.15%	2%	5%	1.15%	-1%	-8%	-3%	3%	11%	10.6%	0%	3%	46.4%
C=CCC1(OC(C)=O)CC2C(=O)C(=O)C(C1)N2OC(=O)c1ccccc1 (configuration not stated)	20%	95% (active)	99% (active)	13%	96% (active)	99.1% (active)	22%	99% (active)	99.3% (active)	9%	94% (active)	98.3% (active)	-1%	93% (active)	98% (active)	10%	98% (active)	98.7% (active)
O=C1OC(c2ccccc2)(c2ccccc2)CC1CN1CCOCC1 (configuration not stated)	-16%	73% (active)	87.8% (active)	-4%	87% (active)	82.6% (active)	-1%	84% (active)	90% (active)	-9%	72% (active)	66%	1%	93% (active)	87% (active)	2%	88% (active)	79.7% (active)
c1ccc(C2=NCCC(c3ccccc3)S2)cc1 (configuration not stated)	-2%	5%	-2.55%	-4%	3%	-4.1%	-3%	4%	55.5%	-19%	-4%	-41.5%	2%	0%	68.1%	0%	8%	21.9%
CCCCCCCCCCCC[n+]1ccc(C)cc1	33%	99% (active)	98.2% (active)	76% (active)	100% (active)	99.2% (active)	33%	99% (active)	99% (active)	20%	99% (active)	96.8% (active)	80% (active)	99% (active)	98.9% (active)	18%	99% (active)	98.3% (active)
COc1ccc(Cc2coc3ccccc3c2=O)cc1OC	-1%	12%	-0.55%	2%	10%	-2.5%	1%	18%	18.4%	0%	3%	3.8%	23%	68%	71.1% (active)	-3%	12%	0.95%
CC(C)C(Sc1nc(-c2ccccc2)c(-c2ccccc2)[nH]1)c1n[nH]c(=S)n1-c1ccccc1 (configuration not stated)	-1%	97% (active)	95.8% (active)	12%	98% (active)	97.1% (active)	-13%	98% (active)	96.8% (active)	-24%	97% (active)	94.3% (active)	-1%	98% (active)	96.9% (active)	-3%	97% (active)	95.9% (active)
COc1cc(C=O)c(C=O)cc1OC	8%	74% (active)	69.9%	6%	40%	50.2%	3%	79% (active)	52.5%	9%	84% (active)	89.2% (active)	5%	87% (active)	73.5% (active)	16%	87% (active)	74.5% (active)
CCC(/C=C/c1ccccc1)=N\Nc1ccccc1	11%	89% (active)	47.7%	-10%	83% (active)	79% (active)	1%	91% (active)	34.1%	-27%	76% (active)	-12.3%	-15%	90% (active)	87.3% (active)	-13%	95% (active)	74.4% (active)
CCOC(=O)/C(=C\c1ccc(C)cc1)C(C)=O	19%	89% (active)	91.1% (active)	-19%	97% (active)	91.8% (active)	24%	95% (active)	93.1% (active)	5%	89% (active)	84.7% (active)	33%	98% (active)	91.2% (active)	22%	96% (active)	90.7% (active)
COC(=O)C(Sc1ccc(Cl)cc1)C1SC(=S)N(C)C1=O (configuration not stated)	34%	99% (active)	62%	19%	99% (active)	41.5%	21%	99% (active)	65.9%	27%	99% (active)	37.2%	15%	99% (active)	84.8% (active)	38%	98% (active)	58%
C/C(=N\Nc1n[nH]c(=S)n1N)c1c(O)cc(C)oc1=O	-28%	13%	-23%	3%	12%	12.1%	-1%	4%	18.9%	-2%	9%	-21%	2%	3%	14.1%	-2%	2%	16.5%
CN1C(=O)CCCCCCCCCCSc2ccccc21	7%	97% (active)	99% (active)	8%	99% (active)	99% (active)	4%	97% (active)	99.2% (active)	7%	99% (active)	96.7% (active)	16%	98% (active)	98.3% (active)	6%	98% (active)	98.8% (active)

— PubChem BioAssay (NCI)
